Compounds with a hit are over-represented: about 2.9% of the library has one in this group of screens.
DAGLB inh: blocks human DAGLB lipase activity. HEK293T DAGLB membrane lysate, EnzChek fluorogenic substrate. hit rate 0.059% among 340,000. inhibition, % at 5.17 µM. Q8NCG7; in the data active = inhibition above about 34%;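 note: 0% = enzyme with vehicle and 100% = wells lacking enzyme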
Myeloid diff MLP: promotes myeloid progenitor differentiation | hit rate 1% among 360,000 | AID 624256 | calls only at 10 µM | ER-HoxA9 myeloid progenitors, lysozyme-GFP differentiation, flow cytometry;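 active = normalized GFP-positive differentiation at or above the plate's own cutoff, the solvent-only control mean plus 3 SD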;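 note: cells exposed to compound for four days before flow analysis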
sPLA2-III inh: Blocks human group III sPLA2 activity; Q9NZ20; QFRET BODIPY PC-A2 liposome hydrolysis, fluorescence; inhibition, % at 12.2 µM; hit rate 0.56% among 370,000; AID 743126;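 active = inhibition above mean plus 3 SD of compounds lying within the high and low control bounds, cut at about 19% in these data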;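 note: 0% = median of test compound wells and 100% = no enzyme DMSO wells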
Target sequence (Q9NZ20 whole entry, looked up): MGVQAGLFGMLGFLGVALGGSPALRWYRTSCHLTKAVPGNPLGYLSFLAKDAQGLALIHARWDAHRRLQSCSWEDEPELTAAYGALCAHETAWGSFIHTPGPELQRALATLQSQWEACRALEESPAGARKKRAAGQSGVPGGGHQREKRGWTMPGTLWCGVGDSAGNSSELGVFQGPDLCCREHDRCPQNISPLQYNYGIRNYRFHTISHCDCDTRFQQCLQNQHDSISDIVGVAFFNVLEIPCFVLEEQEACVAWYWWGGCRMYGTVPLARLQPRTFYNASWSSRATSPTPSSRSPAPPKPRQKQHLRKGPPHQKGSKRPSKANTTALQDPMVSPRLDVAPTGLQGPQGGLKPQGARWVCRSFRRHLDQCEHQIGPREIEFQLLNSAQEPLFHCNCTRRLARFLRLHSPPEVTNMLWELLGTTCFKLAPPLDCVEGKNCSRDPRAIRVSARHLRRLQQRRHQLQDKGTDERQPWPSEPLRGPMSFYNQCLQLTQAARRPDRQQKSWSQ
ABHD5 PLIN5 PPI: ABHD5-PLIN5 protein interaction inhibition; inhibition, % at 4 µM; Split G. princeps luciferase complementation, luminescence, 4 h; AID 602281; hit rate 0.78% among 360,000;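 active = inhibition above the mean inhibition across every tested compound plus 3 SD, cut at about 22% in these data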;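 note: 0% = DMSO only wells and the 100% control is not disclosed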
H9c2 protect: protects H9c2 cardiomyocytes from peroxide injury. protection from H2O2 cell death, % at 20 µM. H2O2 injury protection, ATPLite, 2 h. hit rate 0.63% among 360,000. AID 588492;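 active = compounds giving at least 50% protection of heart cells from peroxide-induced death in the single-dose screen, raw or plate-pattern-corrected value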;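 note: 0% = DMSO wells with peroxide and 100% = DMSO wells without peroxide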
Rtt109 HAT inh: blocks Candida albicans Rtt109/Vps75 acetyltransferase activity; Q5AAJ8; purified Rtt109/Vps75, ThioGlo CoA-SH fluorescence, 4 h; inhibition, % at 34.9 µM; hit rate 0.16% among 330,000; AID 540336;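 active = inhibition of at least 50% in every replicate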
sPLA2 confirm: human GIII-sPLA2 inhibition, confirmation; shares compounds with sPLA2-III inh; recombinant hGIII-sPLA2, BODIPY PC-A2 QFRET fluorescence; inhibition, % at 12.2 µM; hit rate 34% among 2,000; AID 743280;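 active = mean inhibition across triplicates above the hit cutoff set in the earlier primary screen, cut at about 19% in these data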;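 note: 0% = enzyme with DMSO and 100% = DMSO wells lacking enzyme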
BODIPY interf: optically interferes with 535nm fluorescence in sPLA2 counter-screen. shares compounds with sPLA2-III inh. hit rate 8.5% among 2,000. BODIPY FL product fluorescence interference, QFRET. inhibition, % at 12.2 µM;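 active = average inhibition above the solvent-only control mean plus 3 SD, cut at about 6% in these data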;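 note: 0% = DMSO with substrate plus product and 100% = DMSO with substrate alone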
535nm interf DR: counter-screen for HGIII-sPLA2 inhibitors: 535nm fluorescence interference, dose response. shares compounds with sPLA2-III inh. IC50, µM. 240 tested, under 10 active. BODIPY FL product fluorescence interference, cell-free;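 active = IC50 at or below 10 µM; inactive = IC50 above 10 µM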
* = called active by the depositor; i = inactive; ? = inconclusive; . = no result shown.

SMILES	DAGLB inh	Myeloid diff MLP	sPLA2-III inh	ABHD5 PLIN5 PPI	H9c2 protect	Rtt109 HAT inh	sPLA2 confirm	BODIPY interf	others
FC(F)(F)c1cc(-c2ccccc2)nc(N2CCCCCC2)n1	-3	i	20*	1	-2	-15	5	-5
Cc1cccc(OCCNc2cc(N3CCOCC3)ccc2[N+](=O)[O-])c1	0	i	19*	0	-1	2	-2	-16
CCNC(=O)c1cc(Br)ccc1Cl	-3	i	7	3	-1	7	.	.
CCCOc1ccc(C(=O)N2CCCC2C(=O)O)cc1 (stereo unspecified)	-1	i	3	8	10	.	.	.
CCCCCOc1ccc(CSC(=N)N)cc1[N+](=O)[O-]	1	i	45*	6	-19	-3	30*	-18	535nm interf DR=>122
COc1ccc(S(=O)(=O)N2CCOC23CCN(S(=O)(=O)c2ccc(Cl)cc2)CC3)cc1	-1	i	8	-7	-8	-4	.	.
CCOC(=O)CNc1ncc([N+](=O)[O-])cc1C#N	2	i	22*	2	-1	-2	-3	-8
Cn1cc(S(=O)(=O)N2CCCC(C(=O)O)C2)cn1 (stereo unspecified)	-1	i	0	-1	0	8	.	.
Oc1ccccc1C=NNC(=S)Nc1ccc(F)cc1	11	?	32*	-4	38	0	33*	13*
COc1cccc2sc(NNC(=O)COc3ccccc3)nc12	-1	i	23*	1	4	11	16	-3
CS(=O)(=O)N1CCCC(C(=O)NCc2cccs2)C1 (stereo unspecified)	-3	i	20*	-1	4	-7	-3	-1
Cc1c(C(=O)N2CCCCC2)c(S(=O)(=O)NCc2ccccc2Cl)c(C)n1C	0	i	2	0	0	-5	.	.
O=C(CCCNC(=O)c1ccc(Cl)cc1)Nc1ccccc1F	1	i	21*	-11	-2	-8	-3	-5
CCCCCC[N+](C)(C)CC/C=C1/c2ccccc2Sc2ccc(Cl)cc21	3	i	19*	18	-6	73*	1	-59
N#CC1(Nc2cccc(Br)c2)C(=O)Nc2ccccc21 (stereo unspecified)	-1	i	22*	-14	-6	5	-18	-2
O=S1(=O)CCS(=O)(=O)C1c1ccccc1	-5	i	20*	7	0	2	-2	-5
COc1ccc2c(c1)C1C=CCC1C(c1cc3c(cc1Br)OCO3)N2 (stereo unspecified)	9	i	20*	5	-2	.	34*	8.9*
COc1ccc(NC(=O)c2ccc(NC(=O)C(C)C)cc2)c([N+](=O)[O-])c1	1	i	20*	-5	-6	5	-4	-5
C[C@@H]1CN([C@H](C)CO)C(=O)CCCn2nncc2CO[C@H]1CN(C)C(=O)Nc1cccc(Oc2ccccn2)c1	5	i	20*	10	3	.	-8	-10
Fc1ccc(NC(=S)NN2CCOCC2)cc1Cl	0	i	25*	0	14	11	1	0
Cc1csc2nc(O)c(C(=O)NCC3CCCO3)c(=O)n12 (stereo unspecified)	3	i	-1	-9	-4	-6	.	.
CS/C(N)=N/N=C/c1c(O)ccc2ccccc12	0	i	23*	6	-18	5	28*	0
CCCCOc1cc(NCc2ccccc2)c2ncn(C(C)C)c2c1	2	i	21*	-10	-18	2	14	-11
CCC(C)[C@H](NC(=O)N1CCCCC1)C(=O)OC (stereo partly specified)	-1	i	23*	0	-3	-12	0	-4
O=C(NCCc1ccc(Cl)cc1)C1CC(=O)N(CCc2ccccc2)C1 (stereo unspecified)	-1	i	-5	-2	5	1	.	.
